Calls of active or inactive are those of the source. Unless noted, how the calls were made is not given here.
Assays:
[1] = test system: Wnt5a (protein binding on small-molecule microarray); experiment: small molecules binding Wnt5a protein – biophysical, small-molecule microarray, 635/667 nm fluorescence, primary screen (AID 1142); conditions: 635 nm fluorescence, higher = more signal;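 further: fluorescence read at 667 nm with signal to noise per printed feature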
[2] = ATP-based viability of Huh7 replicon cells – cell-based, CellTiter-Glo luminescence, basal, 48 h, cytotoxicity control for HCV replication inhibitor project, primary screen (AID 1143); conditions: higher = more signal, called active from +8 up or from −8 down;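 further: Huh7 hepatoma cells carrying a hepatitis C replication reporter with no stimulus; test concentration not given here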
[3] = Pseudomonas biofilm growth suppression – PAO1 strain, BacTiter-Glo luminescence, LB-PBS, primary screen (AID 1144); conditions: P. aeruginosa PAO1 biofilm, 12 h, higher = more signal
[4] = basal CRE-LacZ reporter activity in PC12 – cell-based, unstimulated, primary screen (AID 1145); conditions: no forskolin, luminescence, 4.5 h, higher = more signal, called active from +8 up or from −8 down
[5] = forskolin-driven CRE-LacZ activity in PC12 – cell-based, CRE-LacZ reporter, forskolin-stimulated, primary screen (AID 1146); conditions: luminescence, 4.5 h, higher = more signal, called active from +8 up or from −8 down;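 further: PC12 cells with 6xCRE LacZ reporter stimulated by forskolin 10 µM; beta-galactosidase reporter signal reflecting CREB driven transcription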
[6] = biological target: Streptavidin (Streptomyces avidinii) (UniProt P22629); experiment: compounds binding control protein streptavidin – biophysical, small-molecule microarray, 635/667 nm fluorescence, artefact control for SMM compound annotation, primary screen (AID 1147); conditions: higher = more signal;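 further: signal reflects streptavidin binding to arrayed compounds as a control protein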
Sequence of Streptavidin (Streptomyces avidinii) (P22629 whole entry, looked up): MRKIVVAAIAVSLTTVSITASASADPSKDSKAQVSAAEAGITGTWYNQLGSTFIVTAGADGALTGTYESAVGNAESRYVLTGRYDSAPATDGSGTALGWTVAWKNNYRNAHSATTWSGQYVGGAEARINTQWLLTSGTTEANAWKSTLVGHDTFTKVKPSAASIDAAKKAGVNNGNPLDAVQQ

[7] = probe aInhba binding on compound microarray – biochemical, small-molecule microarray, 635/667 nm fluorescence, primary screen (AID 1148); conditions: higher = more signal;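 further: score merges 667nm spot fluorescence with signal-to-noise for antibody binding to printed compounds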
Torsin-1A (Homo sapiens) [8] = biological target: Torsin-1A (Homo sapiens) (UniProt O14656); experiment: TOR1A wild-type binding on microarray – cell lysate, small-molecule microarray, lysate, 635/667 nm, primary screen (AID 1149); conditions: COS7 hTOR1A-WT lysate, 635 nm fluorescence, higher = more signal
Sequence of Torsin-1A (Homo sapiens) (O14656 whole entry, looked up): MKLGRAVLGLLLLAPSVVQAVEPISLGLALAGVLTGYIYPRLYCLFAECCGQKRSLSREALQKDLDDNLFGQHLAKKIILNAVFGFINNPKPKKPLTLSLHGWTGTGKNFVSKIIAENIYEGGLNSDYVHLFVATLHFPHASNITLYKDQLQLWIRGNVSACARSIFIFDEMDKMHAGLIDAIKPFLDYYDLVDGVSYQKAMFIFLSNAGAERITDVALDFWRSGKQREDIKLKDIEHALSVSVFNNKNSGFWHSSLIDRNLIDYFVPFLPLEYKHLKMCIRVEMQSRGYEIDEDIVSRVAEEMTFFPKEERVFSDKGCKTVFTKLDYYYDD

Torsin-1A (Homo sapiens) [9] = biological target: Torsin-1A (Homo sapiens) (UniProt O14656); experiment: torsin A mutant lysate binding on microarrays – cell lysate, small-molecule microarray, COS7 lysate, 635/667 nm fluorescence, primary screen (AID 1150); conditions: COS7 hTOR1A mutant lysate, 635 nm fluorescence, higher = more signal;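 further: score pools 667 nm emission and signal to noise measuring lysate protein binding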
[10] = test system: Sonic hedgehog protein (Shh); experiment: Sonic hedgehog microarray binding compounds – biochemical, small-molecule microarray, 635/667 nm fluorescence, primary screen (AID 1151); conditions: 635 nm fluorescence, higher = more signal;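 further: Shh protein binding to compounds spotted on small-molecule microarray slides; score combines spot fluorescence intensity with signal-to-noise across triplicate slides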

SMILES | composite z-score [1] | z-score [2] | z-score [3] | z-score [4] | z-score [5] | composite z-score [6] | composite z-score [7] | composite z-score (Torsin-1A (Homo sapiens) [8]) | composite z-score (Torsin-1A (Homo sapiens) [9]) | composite z-score [10]
CC(C)c1ccc(NN2C(C(O)C3CCCCC3)C=CC3C(=O)N(c4ccccc4)C(=O)C32)cc1 (stereo not given) | 0.283 | -0.575 (inactive) | -1.15 (inactive) | 0.0467 (inactive) | 0.337 (inactive) | 1.88 | 0.0968 | -0.147 | 0.316 | 0.771
Cc1ccc(S[C@]2(C(=O)NC(C)C)CC(=O)N(Cc3ccccc3)[C@@H]2c2ccc(CO)cc2)cc1 | -0.394 | -2.19 (inactive) | -1.55 (inactive) | -0.295 (inactive) | 0.12 (inactive) | -0.375 | -0.143 | -1.65 | -1.5 | -0.501
COc1ccc(C(=O)Nc2ccc(CN3C(=O)[C@]4(O[C@H](CC(=O)N(CCO)Cc5ccccc5)[C@@H]([Si](C)(C)c5ccc(OC)cc5)[C@@H]4C)c4ccccc43)cc2)cc1 | 0.334 | -4.06 (inactive) | 0.52 (inactive) | 0.339 (inactive) | -0.221 (inactive) | -0.138 | -0.128 | 0.689 | -0.0595 | 1.94
C=C(COC)/C(=C/C[C@@H](OC(=O)c1ccncc1)c1ccccc1OCCO)c1cnc2ccccc2c1 | 1.09 | -3 (inactive) | 1.45 (inactive) | 18.2 (active) | 1.24 (inactive) | 1.93 | 0.0422 | 0.113 | 1.15 | 2.07
COCCOC(=O)N1C(=O)[C@@]2(c3cc(C#CCNC(N)=O)ccc31)[C@H](C(N)=O)[C@H]1C(=O)O[C@H](c3ccccc3)[C@H](c3ccccc3)N1[C@@H]2c1ccc(O)cc1 | 0.159 | 0.29 (inactive) | -0.204 (inactive) | 0.619 (inactive) | -0.713 (inactive) | -0.0811 | 0.296 | 0.572 | -0.0113 | 0.0133
O=C1C2C=CC(C(O)C3CC=CCC3)N(Nc3ccc([N+](=O)[O-])cc3)C2C(=O)N1c1ccccc1 (stereo not given) | 0.632 | -0.574 (inactive) | -0.917 (inactive) | 1.23 (inactive) | 1.13 (inactive) | 0.941 | 0.74 | 0.26 | 0.483 | 0.606
C[C@]12C(=O)N(CCO)[C@@H]3C(=O)N(c4ccc(Cl)cc4)CC=CC31O[C@@H]1/C=C\CCCOC(=O)C12 (stereo not given in full) | -0.68 | 0.0051 (inactive) | -0.21 (inactive) | 0.467 (inactive) | 0.0098 (inactive) | -0.542 | -0.21 | -1.5 | -0.706 | 1.18
COCCCNC(=O)[C@@]1(CCC(=O)OC(C)(C)C)N=C(c2ccc(OCCCO)cc2)O[C@H]1c1ccccc1 | 0.581 | 0.0272 (inactive) | -0.029 (inactive) | -1.29 (inactive) | -0.391 (inactive) | 0.471 | 0.113 | 0.725 | 1.12 | -0.119
COC(=O)C(CC#Cc1ccc2c(c1)[C@]1(C(=O)N2)[C@H](C(N)=O)[C@H]2C(=O)O[C@H](c3ccccc3)[C@H](c3ccccc3)N2[C@@H]1c1ccccc1OCCO)C(=O)OC | 0.151 | -6.25 (inactive) | -0.451 (inactive) | 0.362 (inactive) | -0.955 (inactive) | -0.0001 | -0.152 | 0.544 | 1.48 | 1.07
C=CC[C@H](O)c1ccc(O)c2ccccc12 | 0.188 | 0.273 (inactive) | -0.725 (inactive) | 6.45 (inactive) | 1.82 (inactive) | 0.881 | -0.101 | 0.172 | 0.46 | 1.96
COC(=O)C(CC#Cc1ccc2c(c1)[C@]1(C(=O)N2)[C@H](C(=O)N2CCCCCCC2)[C@H]2C(=O)O[C@H](c3ccccc3)[C@H](c3ccccc3)N2[C@@H]1c1ccc(OCCO)cc1)C(=O)OC | 2.02 | -0.873 (inactive) | 1.02 (inactive) | -0.581 (inactive) | -0.546 (inactive) | 4.12 | 1.97 | 3.57 | 3.65 | 2.05

Reference: PubChem BioAssay
